Tests used:
Test in all cases: DAPPL (digital affinity profiling via proximity ligation, sequencing); 10 mM Tris-HCl pH 7.5, 50 mM NaCl, 1 mM DTT, 4% glycerol, room temperature, 30 min; GST-TFs on glutathione beads, 16-mer random dsDNA library, 0.1% formaldehyde crosslink after washing; high values mean tight binding
Conditions in all cases: protein: recombinant; tags: N-terminal GST; dsDNA, one strand shown
[1] = target: T1, ETV2 (Homo sapiens, UniProt O00321 1-342)
T1 sequence: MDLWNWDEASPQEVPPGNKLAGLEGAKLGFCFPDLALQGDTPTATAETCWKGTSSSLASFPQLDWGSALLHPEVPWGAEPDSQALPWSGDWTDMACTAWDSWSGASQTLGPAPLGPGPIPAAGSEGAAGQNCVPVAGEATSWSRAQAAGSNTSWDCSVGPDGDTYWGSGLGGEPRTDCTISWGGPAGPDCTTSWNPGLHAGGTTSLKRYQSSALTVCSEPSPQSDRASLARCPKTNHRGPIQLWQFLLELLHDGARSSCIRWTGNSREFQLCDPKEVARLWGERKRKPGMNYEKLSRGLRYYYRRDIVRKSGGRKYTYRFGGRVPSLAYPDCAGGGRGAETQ
Outline: (§1)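 Pools of DNA-barcoded human transcription factors, expressed in yeast as GST fusions on glutathione beads and combined with a tag-only sample, were incubated with 200 nmole of a 16-mer random double-stranded DNA library. Incubation took 30 min at room temperature in Tris/NaCl/DTT/glycerol buffer and was followed by washing, 0.1% formaldehyde crosslinking, proximity ligation (BsaI/T4 ligase, 1 h, 37 °C), PCR amplification and sequencing on an Illumina NextSeq500. Binding signal is the ratio of a hexamer's read frequency for a factor to its frequency for the tag-only sample.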

[2] = target: CRX (Homo sapiens, UniProt O43186 1-299)
Sequence of CRX (O43186 whole entry): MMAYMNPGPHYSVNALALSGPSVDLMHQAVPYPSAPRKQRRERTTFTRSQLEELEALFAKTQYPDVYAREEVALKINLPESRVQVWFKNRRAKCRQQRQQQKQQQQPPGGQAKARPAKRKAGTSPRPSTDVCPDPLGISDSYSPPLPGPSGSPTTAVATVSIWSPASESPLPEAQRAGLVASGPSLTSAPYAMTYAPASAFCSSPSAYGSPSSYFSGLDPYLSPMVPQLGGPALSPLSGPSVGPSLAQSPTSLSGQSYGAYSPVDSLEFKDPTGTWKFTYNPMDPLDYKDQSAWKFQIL
Outline: as §1

[3] = target: T2, ETV7 (Homo sapiens, UniProt Q9Y603 1-341)
T2 sequence: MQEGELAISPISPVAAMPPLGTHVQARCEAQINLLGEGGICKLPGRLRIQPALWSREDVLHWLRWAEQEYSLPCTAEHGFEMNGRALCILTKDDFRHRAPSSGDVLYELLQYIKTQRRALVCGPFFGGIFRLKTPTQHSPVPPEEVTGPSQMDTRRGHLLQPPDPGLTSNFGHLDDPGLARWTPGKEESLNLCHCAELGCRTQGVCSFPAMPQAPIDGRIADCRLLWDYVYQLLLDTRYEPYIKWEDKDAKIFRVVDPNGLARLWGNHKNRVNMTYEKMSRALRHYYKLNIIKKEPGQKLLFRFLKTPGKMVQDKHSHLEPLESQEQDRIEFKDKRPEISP
Outline: as §1

[4] = target: T3, ELF5 (Homo sapiens, UniProt Q9UKW6-2 1-255)
T3 sequence: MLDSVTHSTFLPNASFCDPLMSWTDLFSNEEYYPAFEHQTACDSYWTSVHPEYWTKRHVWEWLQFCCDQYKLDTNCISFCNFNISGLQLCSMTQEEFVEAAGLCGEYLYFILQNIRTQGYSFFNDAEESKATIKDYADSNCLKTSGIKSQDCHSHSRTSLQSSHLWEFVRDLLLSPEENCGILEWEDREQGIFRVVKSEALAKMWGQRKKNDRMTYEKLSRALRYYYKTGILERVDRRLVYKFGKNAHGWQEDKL
Outline: as §1

[5] = target: T4, ELK4 (Homo sapiens, UniProt P28324-2 1-405)
T4 sequence: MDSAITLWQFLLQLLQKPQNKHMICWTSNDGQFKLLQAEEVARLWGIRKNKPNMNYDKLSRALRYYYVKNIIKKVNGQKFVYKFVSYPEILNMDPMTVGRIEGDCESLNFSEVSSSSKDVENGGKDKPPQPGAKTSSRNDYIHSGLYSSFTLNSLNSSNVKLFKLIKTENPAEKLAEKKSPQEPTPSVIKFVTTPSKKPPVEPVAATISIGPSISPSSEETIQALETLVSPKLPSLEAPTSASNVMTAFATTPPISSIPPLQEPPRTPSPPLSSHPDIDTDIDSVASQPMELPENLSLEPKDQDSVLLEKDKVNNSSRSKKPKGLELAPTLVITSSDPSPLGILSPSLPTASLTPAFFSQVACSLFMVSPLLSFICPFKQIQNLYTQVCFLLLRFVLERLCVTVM
Outline: as §1

[6] = target: T5, ELF3 (Homo sapiens, UniProt P78545 1-371)
T5 sequence: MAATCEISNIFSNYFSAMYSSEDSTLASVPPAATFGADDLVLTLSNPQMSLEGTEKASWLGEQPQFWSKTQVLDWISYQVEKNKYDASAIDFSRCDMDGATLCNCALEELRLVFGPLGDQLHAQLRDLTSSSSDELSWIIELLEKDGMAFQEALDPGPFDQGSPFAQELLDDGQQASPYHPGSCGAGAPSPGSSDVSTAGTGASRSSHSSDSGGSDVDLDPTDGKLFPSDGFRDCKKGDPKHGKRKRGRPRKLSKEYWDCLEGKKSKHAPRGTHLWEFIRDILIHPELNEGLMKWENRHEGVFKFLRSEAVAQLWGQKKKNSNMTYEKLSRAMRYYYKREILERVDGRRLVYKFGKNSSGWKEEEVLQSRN
Outline: as §1

| Sequence | binding signal [1] | binding signal [2] | binding signal [3] | binding signal [4] | binding signal [5] | binding signal [6] |
| --- | --- | --- | --- | --- | --- | --- |
| GGTTAT | 1.09 fold enrichment (6-mer frequency, TF over GST control) | 1.04 fold enrichment (6-mer frequency, TF over GST control) | 1.12 fold enrichment (6-mer frequency, TF over GST control) | 1.1 fold enrichment (6-mer frequency, TF over GST control) |  |  |
| TGGGTA | 1.14 fold enrichment (6-mer frequency, TF over GST control) |  | 1.01 fold enrichment (6-mer frequency, TF over GST control) |  | 1.02 fold enrichment (6-mer frequency, TF over GST control) | 1.1 fold enrichment (6-mer frequency, TF over GST control) |
| GCAACC |  |  | 1.01 fold enrichment (6-mer frequency, TF over GST control) | 1.02 fold enrichment (6-mer frequency, TF over GST control) |  |  |
| TCATAC | 1.15 fold enrichment (6-mer frequency, TF over GST control) | 1.02 fold enrichment (6-mer frequency, TF over GST control) | 1.09 fold enrichment (6-mer frequency, TF over GST control) | 1.09 fold enrichment (6-mer frequency, TF over GST control) | 1.07 fold enrichment (6-mer frequency, TF over GST control) | 1.08 fold enrichment (6-mer frequency, TF over GST control) |
| GTTGCG | 1.03 fold enrichment (6-mer frequency, TF over GST control) |  | 1.04 fold enrichment (6-mer frequency, TF over GST control) | 1.02 fold enrichment (6-mer frequency, TF over GST control) | 1.01 fold enrichment (6-mer frequency, TF over GST control) |  |
| AGTGAC |  |  | 1.03 fold enrichment (6-mer frequency, TF over GST control) | 1.11 fold enrichment (6-mer frequency, TF over GST control) |  |  |
| GCAATT | 1.01 fold enrichment (6-mer frequency, TF over GST control) |  | 1.18 fold enrichment (6-mer frequency, TF over GST control) | 1.08 fold enrichment (6-mer frequency, TF over GST control) | 1.01 fold enrichment (6-mer frequency, TF over GST control) | 1.17 fold enrichment (6-mer frequency, TF over GST control) |
| ACTGTA | 1.17 fold enrichment (6-mer frequency, TF over GST control) |  |  | 1.07 fold enrichment (6-mer frequency, TF over GST control) | 1.08 fold enrichment (6-mer frequency, TF over GST control) |  |
| GGTATG | 1.05 fold enrichment (6-mer frequency, TF over GST control) |  | 1.01 fold enrichment (6-mer frequency, TF over GST control) |  | 1.09 fold enrichment (6-mer frequency, TF over GST control) |  |
| TGCCGG |  |  |  | 1.09 fold enrichment (6-mer frequency, TF over GST control) |  | 1.11 fold enrichment (6-mer frequency, TF over GST control) |
| CCAACC | 1.08 fold enrichment (6-mer frequency, TF over GST control) |  | 1.07 fold enrichment (6-mer frequency, TF over GST control) | 1.05 fold enrichment (6-mer frequency, TF over GST control) | 1.13 fold enrichment (6-mer frequency, TF over GST control) | 1.08 fold enrichment (6-mer frequency, TF over GST control) |
| CCCGGT |  |  | 1.01 fold enrichment (6-mer frequency, TF over GST control) | 1.05 fold enrichment (6-mer frequency, TF over GST control) | 1.13 fold enrichment (6-mer frequency, TF over GST control) | 1.06 fold enrichment (6-mer frequency, TF over GST control) |
| GTCCGC |  |  |  | 1.07 fold enrichment (6-mer frequency, TF over GST control) | 1.09 fold enrichment (6-mer frequency, TF over GST control) | 1.01 fold enrichment (6-mer frequency, TF over GST control) |
| AACGGA | 1.02 fold enrichment (6-mer frequency, TF over GST control) |  | 1.01 fold enrichment (6-mer frequency, TF over GST control) | 1.11 fold enrichment (6-mer frequency, TF over GST control) |  | 1.03 fold enrichment (6-mer frequency, TF over GST control) |
| CGGATC | 1.03 fold enrichment (6-mer frequency, TF over GST control) | 1.21 fold enrichment (6-mer frequency, TF over GST control) |  | 1.05 fold enrichment (6-mer frequency, TF over GST control) |  |  |
| TACCCC | 1.19 fold enrichment (6-mer frequency, TF over GST control) | 1.03 fold enrichment (6-mer frequency, TF over GST control) | 1.1 fold enrichment (6-mer frequency, TF over GST control) | 1.12 fold enrichment (6-mer frequency, TF over GST control) | 1.19 fold enrichment (6-mer frequency, TF over GST control) | 1.04 fold enrichment (6-mer frequency, TF over GST control) |
| ACATAG | 1.11 fold enrichment (6-mer frequency, TF over GST control) |  | 1.13 fold enrichment (6-mer frequency, TF over GST control) | 1.02 fold enrichment (6-mer frequency, TF over GST control) |  | 1.14 fold enrichment (6-mer frequency, TF over GST control) |
| AGTGTA |  |  | 1.1 fold enrichment (6-mer frequency, TF over GST control) |  |  |  |
| AGTGCC | 1.08 fold enrichment (6-mer frequency, TF over GST control) |  | 1.05 fold enrichment (6-mer frequency, TF over GST control) |  |  |  |
| GTAGTT | 1.04 fold enrichment (6-mer frequency, TF over GST control) |  | 1.03 fold enrichment (6-mer frequency, TF over GST control) | 1.07 fold enrichment (6-mer frequency, TF over GST control) | 1.1 fold enrichment (6-mer frequency, TF over GST control) | 1.09 fold enrichment (6-mer frequency, TF over GST control) |
| ACGGTT | 1.16 fold enrichment (6-mer frequency, TF over GST control) |  | 1.04 fold enrichment (6-mer frequency, TF over GST control) | 1.05 fold enrichment (6-mer frequency, TF over GST control) |  |  |
| TGTAAC | 1.21 fold enrichment (6-mer frequency, TF over GST control) |  | 1.18 fold enrichment (6-mer frequency, TF over GST control) | 1.21 fold enrichment (6-mer frequency, TF over GST control) | 1.37 fold enrichment (6-mer frequency, TF over GST control) | 1.22 fold enrichment (6-mer frequency, TF over GST control) |
| TGGTGG | 1.03 fold enrichment (6-mer frequency, TF over GST control) |  | 1.09 fold enrichment (6-mer frequency, TF over GST control) |  | 1.04 fold enrichment (6-mer frequency, TF over GST control) |  |
| ATAGCG |  |  |  |  |  | 1.11 fold enrichment (6-mer frequency, TF over GST control) |
| CATCAT | 1.22 fold enrichment (6-mer frequency, TF over GST control) |  | 1.05 fold enrichment (6-mer frequency, TF over GST control) | 1.07 fold enrichment (6-mer frequency, TF over GST control) | 1.11 fold enrichment (6-mer frequency, TF over GST control) | 1.1 fold enrichment (6-mer frequency, TF over GST control) |
| CGCCTG | 1.01 fold enrichment (6-mer frequency, TF over GST control) |  | 1.01 fold enrichment (6-mer frequency, TF over GST control) | 1.12 fold enrichment (6-mer frequency, TF over GST control) | 1.17 fold enrichment (6-mer frequency, TF over GST control) | 1.19 fold enrichment (6-mer frequency, TF over GST control) |
| CATACA | 1.1 fold enrichment (6-mer frequency, TF over GST control) |  | 1.1 fold enrichment (6-mer frequency, TF over GST control) |  | 1.06 fold enrichment (6-mer frequency, TF over GST control) |  |
| TTGTCA | 1.02 fold enrichment (6-mer frequency, TF over GST control) |  | 1.2 fold enrichment (6-mer frequency, TF over GST control) | 1.05 fold enrichment (6-mer frequency, TF over GST control) | 1.21 fold enrichment (6-mer frequency, TF over GST control) |  |

Source: PMC7862700, “An all-to-all approach to the identification of sequence-specific readers for epigenetic DNA modifications on cytosine”
